Reference: a collection of fitness landscapes (doi:10.1016/j.celrep.2020.107928)
In all, about 81,000 sequences were measured (“one-hybrid fitness for binding parS DNA”: median about -0.17, highest 2% from about 0.51 on). Only a selection was taken, and the highest values are over-represented in it overall.

B1: Caulobacter ParB omega fusion; a variant is named by its letters at X, in order, B8GW30 (parent)
chain: MESVVVGEPGMSEGRRGLGRGLSALLGEVDAAPAQAPGEQLGGSREAPIEILQRNPDQPRRTFREEDLEDLSNSIREKGVLQPILVRPSPDTAGEYQIVAGERAWRAAQRAGLKTVPIMVRELDDLAVLEIGIIENVQRADLNVLEEALSYKVLMEKFERTQENIAQTIGKSXSHVANXMRLLXLPDEVQSYLVSGELTAXHARAIAAAADPVALAKQIIEGGLSVRETEALARKAPNLSAGKSKGGRPPRVKDTDTQALESDLSSVLGLDVSIDHRGSTGTLTITYATLEQLDDLCNRLTRGI

Variants of: B1
Assay: one-hybrid fitness for binding parS DNA (scaled: cognate 1, non-cognate 0); higher = stronger binding
Details: with parS DNA site
Method in brief: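 Fitness here means the log change in variant-to-wild-type read ratio between plasmids sequenced before and after selection. That scale was set so cognate equals 1 and non-cognate equals 0. The selection was a bacterial one-hybrid screen of Caulobacter ParB libraries, four specificity codons randomised, in E. coli USO carrying a HIS3 reporter with the site 19 bp from the promoter, grown 48 hours at 37°C on M9-minus-histidine with 0.1 mM IPTG and 5 mM 3-AT.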

Variant	one-hybrid fitness for binding parS DNA
TVTE	≤ 0.2
HTAD	≤ 0.2
AGDD	≤ 0.2
KANA	≤ 0.2
WSQY	≤ 0.2
NLNG	≤ 0.2
DWLT	≤ 0.2
RAAN	0.448
RAAG	1
RAFR	≤ 0.2
RAAP	≤ 0.2
RAFY	0.499
RAFG	0.978
KYLA	≤ 0.2
TKWY	≤ 0.2
KNQS	≤ 0.2
CSRV	≤ 0.2
ATTE	≤ 0.2
WMPS	≤ 0.2
CPLP	≤ 0.2
GALY	≤ 0.2
NGLG	≤ 0.2
RQQQ	≤ 0.2
RQGK	≤ 0.2

Variant	one-hybrid fitness for binding parS DNA
RQQK	≤ 0.2
RQHR	≤ 0.2
RQGM	0.287
RQHM	0.325
RQSQ	≤ 0.2
RQGC	0.916
RQHC	0.946
RQQC	0.951
RQSY	0.465
RQSC	0.968
KYCL	≤ 0.2
AFDN	≤ 0.2
GKGS	≤ 0.2
WSNM	≤ 0.2
GTTW	≤ 0.2
ACNL	≤ 0.2
CRNF	≤ 0.2
SNIR	≤ 0.2
RQRF	0.247
RQLQ	≤ 0.2
RQRC	0.943
RQYF	0.256
RQCC	0.874
RQLY	0.442

Variant	one-hybrid fitness for binding parS DNA
RQCQ	≤ 0.2
RQRY	0.504
RQLC	0.952
RQYC	0.94
RQYR	≤ 0.2
RQCK	≤ 0.2
VAQC	≤ 0.2
FEDR	≤ 0.2
QQVS	≤ 0.2
VEHM	≤ 0.2
CAAW	≤ 0.2
APPF	≤ 0.2
YVRD	≤ 0.2
RQWD	≤ 0.2
RQWN	0.286
RQWC	0.797
CVQT	≤ 0.2
RFAD	≤ 0.2
RFAS	0.976
RFAH	≤ 0.2
RFFD	≤ 0.2
RFFP	≤ 0.2
RFFS	0.841
LQNH	≤ 0.2

Variant	one-hybrid fitness for binding parS DNA
TREM	≤ 0.2
DHQQ	≤ 0.2
STCC	≤ 0.2
RMCH	0.262
RTCK	≤ 0.2
RDCG	≤ 0.2
RSCQ	≤ 0.2
RMCG	1.04
RICY	0.492
RICG	0.976
RSCG	0.966
RTCQ	≤ 0.2
RICQ	0.256
RTCG	0.999
RMCN	0.389
ECVT	≤ 0.2
WSQP	≤ 0.2
VYQR	≤ 0.2
KDPE	≤ 0.2
DISI	≤ 0.2
KTLW	≤ 0.2
RLCM	0.342
RCCG	1.03
RECG	0.221

Variant	one-hybrid fitness for binding parS DNA
RPCG	≤ 0.2
RLCF	0.27
RLCG	1
PASK	≤ 0.2
CNGG	≤ 0.2
SRGF	≤ 0.2
AQNP	≤ 0.2
TPWY	≤ 0.2
KCYT	≤ 0.2
VISS	≤ 0.2
QETP	≤ 0.2
PTTA	≤ 0.2
DTNY	≤ 0.2
RYMS	0.963
RYML	≤ 0.2
RYMQ	≤ 0.2
RYMK	≤ 0.2
RYMH	≤ 0.2
RYMT	0.887
RYMN	0.395
RYMG	0.971
RYMP	≤ 0.2
RYMC	0.994
RYMR	≤ 0.2

Variant	one-hybrid fitness for binding parS DNA
RYMD	≤ 0.2
LCMG	≤ 0.2
NWQY	≤ 0.2
NQMR	≤ 0.2
DFGS	≤ 0.2
NLVV	≤ 0.2
TGGR	≤ 0.2
HAMN	≤ 0.2
WKPV	≤ 0.2
DGVM	≤ 0.2
RPCN	≤ 0.2
APGA	≤ 0.2
LMVR	≤ 0.2
EFNL	≤ 0.2
WIWS	≤ 0.2
RCCC	0.959
RSCD	≤ 0.2
RPCC	≤ 0.2
RSCP	≤ 0.2
RDCC	≤ 0.2
RSCC	0.915
RRIP	≤ 0.2
RRPF	≤ 0.2
RRIM	≤ 0.2

Variant	one-hybrid fitness for binding parS DNA
RRPG	0.891
RRIG	0.908
RRPQ	≤ 0.2
TAAL	≤ 0.2
KHMS	≤ 0.2
RYTG	0.992
RYTY	0.429
RYTS	0.904
RYTM	0.295
RYTK	≤ 0.2
RYTR	≤ 0.2
RYTT	0.884
RYTN	0.429
RYTP	≤ 0.2
RYTD	≤ 0.2
RYTH	≤ 0.2
RYTC	0.903
RFHK	≤ 0.2
NTHH	≤ 0.2
YAER	≤ 0.2
SRAR	≤ 0.2
DHRG	≤ 0.2
WTKG	≤ 0.2
TPGV	≤ 0.2

Variant	one-hybrid fitness for binding parS DNA
PQLQ	≤ 0.2
RWAM	≤ 0.2
RWAG	0.72
RWFK	≤ 0.2
KWFG	≤ 0.2
RWAF	≤ 0.2
RWFG	0.615
TYPT	≤ 0.2
MSSI	≤ 0.2
DTPG	≤ 0.2
HKES	≤ 0.2
ANPQ	≤ 0.2
WNSC	≤ 0.2
RNNS	0.969
RNNP	≤ 0.2
RNDS	0.823
RNND	≤ 0.2
RNDP	≤ 0.2
RNDN	0.226
HDLV	≤ 0.2
IGRI	≤ 0.2
WCIS	≤ 0.2
PFSI	≤ 0.2
AYDD	≤ 0.2

Variant	one-hybrid fitness for binding parS DNA
RKLY	0.402
RKQM	≤ 0.2
RKQR	≤ 0.2
RKQG	0.913
RKLG	0.964
RKYG	0.952
RKYD	≤ 0.2
RKGH	≤ 0.2
RKYN	0.297
RKGG	0.937
RKLK	≤ 0.2
RKGP	≤ 0.2
ASNF	≤ 0.2
STMD	≤ 0.2
THAI	≤ 0.2
HFAT	≤ 0.2
VNIM	≤ 0.2
GRPC	≤ 0.2
ANQN	≤ 0.2
HYCT	≤ 0.2
RKHG	0.925
RKCM	0.286
RKCG	0.971
RKRP	≤ 0.2

Variant	one-hybrid fitness for binding parS DNA
RKHF	≤ 0.2
RKCQ	≤ 0.2
RKRD	≤ 0.2
RKHR	≤ 0.2
RKRG	0.851
QYTT	≤ 0.2
HLKG	≤ 0.2
TWTY	≤ 0.2
QNAG	≤ 0.2
GTTH	≤ 0.2
SETA	≤ 0.2
TDDG	≤ 0.2
QFHD	≤ 0.2
RMRM	0.379
RMGF	0.269
RMNT	0.904
RMDF	0.223
RMGK	≤ 0.2
RMDT	0.794
RMRQ	≤ 0.2
RMND	≤ 0.2
RMDL	≤ 0.2
RMNF	0.237
RMGT	0.937

Variant	one-hybrid fitness for binding parS DNA
RMRT	0.812
GTPS	≤ 0.2
EHHI	≤ 0.2
KHQH	≤ 0.2
PMNI	≤ 0.2
RECV	≤ 0.2
NATT	≤ 0.2
LRNV	≤ 0.2
MRHY	≤ 0.2
KGRF	≤ 0.2
YADG	≤ 0.2
YTRC	≤ 0.2
QWHV	≤ 0.2
RMYD	≤ 0.2
RMSF	0.258
RMYP	≤ 0.2
RMST	0.945
RMQD	0.318
RMQT	0.921
RMSM	0.37
RMYT	0.923
RMQP	≤ 0.2
VHYL	≤ 0.2
ADVS	≤ 0.2

Variant	one-hybrid fitness for binding parS DNA
GAPV	≤ 0.2
SQVL	≤ 0.2
AMKY	≤ 0.2
GIMG	≤ 0.2
SACQ	≤ 0.2
RWLW	≤ 0.2
RMAS	0.991
RMFD	≤ 0.2
RMFS	1.07
RMAN	0.46
RMAH	0.282
RMFP	≤ 0.2
PWEY	≤ 0.2
LATA	≤ 0.2
RLDI	≤ 0.2
ENYW	≤ 0.2
AEQK	≤ 0.2
RYAP	≤ 0.2
RYFS	1.02
RYFN	0.425
RYAH	≤ 0.2
RYAS	0.917
RYFP	≤ 0.2
PWFC	≤ 0.2

Variant	one-hybrid fitness for binding parS DNA
RMLS	1.04
RMNY	0.529
RMLN	0.439
RMRN	0.418
RMDY	0.405
RMLH	0.275
RMRS	0.868
RMDS	1.02
RMDD	≤ 0.2
RMDP	≤ 0.2
RMRP	≤ 0.2
FDLP	≤ 0.2
LARN	≤ 0.2
YKTN	≤ 0.2
PMMG	≤ 0.2
TDRN	≤ 0.2
IALI	≤ 0.2
HAQR	≤ 0.2
